Results: PubChem BioAssay (Tox21)
The source made the active and inactive calls. The call rests on the fitted dose curve; in most records, active means well fitted curve in the direction sought with a large enough effect in the repeat runs; inconclusive means weak or mixed curves; inactive means flat fitted curve, though single readings scatter.

Assay: qHTS assay to test for compound auto fluorescence at 535 nm (green) in HEK293 cell free culture (AID 720682)
Settings: cell-free medium, green autofluorescence 485/535 nm; series mostly up to 91.3 µM
From the text: U.S. Tox21 Program National Center for Advancing Translational Sciences [NCATS] NIH Chemical Genomics Center [NCGC] U.S. Environmental Protection Agency [EPA] National Institutes of Environmental Health Sciences [NIEHS] National Toxicology Program [NTP] U.S. Food and Drug Administration [FDA] Tox21 Assay Overview: Compound auto fluorescence often interferes with screening of the compound library against various biological targets and signaling pathways. Some of these compounds may have fluorophoric properties. Such properties may interfere with the assay outputs resulting in false positives and/or negatives. To decrease such complications and ensure the compound activities are relevant in terms of biological response, the Tox21 10K compound library was screened for auto fluorescence. From the fluorophores used as reporter signals in our screening assays, the auto fluorescence equivalencies of compounds against three fluorophores have been evaluated: Triamterene, Fluorescein and Rose Bengal sodium for blue, green and red fluorescence, respectively. The fluorescence intensities were measured using Excitation/Emission wavelengths at 405/460nm, 485/535nm and 540/590nm for blue, green and red labels, respectively. This assay includes the green fluorescence data.
Tox21 Assay Protocol Summary: 5 uL of culture medium (DMEM containing 10% FBS) per well was dispensed into black wall/clear bottom 1536-well plates using a Multidrop Combi Dispenser (ThermoFisher Scientific, Waltham, MA). After 23 nL compound or DMSO vehicle was transferred into assay plate by a pintool work station (Kalypsys, San Diego, CA), fluorescence intensities in the assay plates were measured by an Envision (PerkinElmer, Shelton, CT) plate reader using three labels for measuring blue, green and red fluorescence at […] 460, 535 and 590nm respectively.

| SMILES | outcome |
| --- | --- |
| COP(=O)(OC)SCn1c(=O)oc2cc(Cl)cnc21 | inactive |
| Oc1ccc(C2(c3ccc(O)cc3)c3ccccc3-c3ccccc32)cc1 | inactive |
| CCN | inactive |
| ClCc1ccc(Cl)cc1Cl | inactive |
| CC(C)OC(=S)S | inactive |
| CC1(C)C(/C=C(\Cl)C(F)(F)F)C1C(=O)OC(C#N)c1cccc(Oc2ccccc2)c1 (stereo not given) | inactive |
| Cc1cc(SCc2sc(-c3ccc(C(F)(F)F)c(F)c3)nc2C)ccc1OCC(=O)O | inactive |
| Oc1c(Cl)c(Cl)cc(Cl)c1Cl | inactive |
| CC(=O)Nc1ccc2c(c1)Cc1ccccc1-2 | inactive |
| CSCCCN=C=S | inactive |
| C[C@]12CC[C@@H]3c4ccc(OC(=O)N(CCCl)CCCl)cc4CC[C@H]3[C@@H]1CC[C@@H]2O | inactive |
| CCCOCC(=Nc1ccc(Cl)cc1C(F)(F)F)n1ccnc1 | inactive |
| CC(C)CC(C)N (stereo not given) | inactive |
| CCOC(=O)C1(c2ccccc2)CCN(CCC(C#N)(c2ccccc2)c2ccccc2)CC1 | inactive |
| N#C/C=C/C#N | inactive |
| O=[N+]([O-])c1cc([N+](=O)[O-])c2ccccc2c1 | inactive |
| CC1(C)CC/C(=C/c2ccc(Cl)cc2)C1(O)Cn1cncn1 (stereo not given) | inactive |
| CC(=O)[O-].CC(=O)[O-].O.O.[Cd+2] | inactive |
| CCOCCOC(C)=O | inactive |
| CC(=O)c1cc(C(C)(C)C)cc2c1CCC2(C)C | inactive |

| SMILES | outcome |
| --- | --- |
| CC(=O)[O-].[Tl+] | inactive |
| CS(=O)(=O)c1ccc(C(=O)C2C(=O)CCCC2=O)c([N+](=O)[O-])c1 | inactive |
| CCCCCCCCCCCCCCCC[n+]1ccccc1 | inactive |
| CC[C@H](C)[C@H]1O[C@]2(C=C[C@@H]1C)C[C@@H]1C[C@@H](C/C=C(\C)[C@@H](O[C@H]3C[C@H](OC)[C@@H](O[C@H]4C[C@H](OC)[C@@H](O)[C@H](C)O4)[C@H](C)O3)[C@@H](C)/C=C/C=C3\CO[C@@H]4[C@H](O)C(C)=C[C@@H](C(=O)O1)[C@]34O)O2 | inactive |
| N#CNC#N | inactive |
| CC(C)C1CCC(Cc2ccc(Cl)cc2)C1(O)Cn1cncn1 (stereo not given) | inactive |
| CC(=O)O[C@H]1CC[C@@]2(C)C(=CC[C@@H]3[C@@H]2CC[C@]2(C)C(=O)CC[C@@H]32)C1 | inactive |
| CCCN(CCC)CCc1c[nH]c2ccccc12 | inactive |
| CCOC(=O)OC1=C(c2cc(C)ccc2C)C(=O)NC12CCC(OC)CC2 (stereo not given) | inactive |
| Cc1cc(C)cc(OP(=O)(Oc2cc(C)cc(C)c2)Oc2cc(C)cc(C)c2)c1 | inactive |
| CCCCCCCCCCCCBr | inactive |
| c1ccc2cc3c(cc2c1)-c1cccc2cccc-3c12 | inactive |
| Fc1ccc(Oc2ccnc3cc(Cl)cc(Cl)c23)cc1 | inactive |
| CC(C)(C)c1ccc(CSc2cnn(C(C)(C)C)c(=O)c2Cl)cc1 | inactive |
| CC1(c2ccc(Oc3ccccc3)cc2)OC(=O)N(Nc2ccccc2)C1=O (stereo not given) | inactive |
| CN(C)C1CSSSC1 | inactive |
| CCC(C)(C)C(=O)OC1=C(c2ccc(Cl)cc2Cl)C(=O)OC12CCCCC2 | inactive |
| CCCCCCCCCCCCCCCCCCn1cc[n+](C)c1 | inactive |
| Cc1ccc(OP(=O)(Oc2ccccc2)Oc2ccccc2)cc1 | inactive |
| CCOc1cc(C(C)(C)C)ccc1C1COC(c2c(F)cccc2F)=N1 (stereo not given) | inactive |
